dFosB act-1 = activators of delta FosB homodimer, primary screen, biochemical, fluorescence polarization, TAMRA-CDK5 oligo, single point. activation, % at 25 µM. purified delta FosB; percent of positive-control signal above neutral wells. 0.99% of 340,000 active. Protein FosB (Mus musculus), P13346;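 active = mean activation above about 17%, with every replicate also reaching it, limit read from the data, passing the limit was not always enough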
Target sequence (P13346 whole entry, looked up): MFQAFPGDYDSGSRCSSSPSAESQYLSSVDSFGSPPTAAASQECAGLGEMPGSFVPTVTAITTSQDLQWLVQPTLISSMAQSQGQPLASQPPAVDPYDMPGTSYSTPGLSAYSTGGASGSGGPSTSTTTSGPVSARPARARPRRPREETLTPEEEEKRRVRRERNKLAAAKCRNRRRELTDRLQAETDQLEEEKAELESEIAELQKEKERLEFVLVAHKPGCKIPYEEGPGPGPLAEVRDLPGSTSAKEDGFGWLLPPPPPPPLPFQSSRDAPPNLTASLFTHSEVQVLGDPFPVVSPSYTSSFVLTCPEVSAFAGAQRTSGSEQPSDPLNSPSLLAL
FGF22 binding-1 = binders of human FGF22 protein, primary screen, FGF22 synaptogenesis inhibitor project, biophysical, thermal shift, single point; activity (Tm shift, normalised), % at 9.99 µM; Fibroblast growth factor 22 (Homo sapiens), Q9HCT0; 1.5% of 340,000 active; recombinant FGF22 thermal shift, SYPRO orange fluorescence; percent of sucrose octasulfate shift, DMSO zero;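 active = mean Tm shift, scaled 0 neutral to 100 positive control, at about 1.3% or above, every replicate too, limit read from the data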
CDK5 p35 inh = inhibitors of human CDK5/p35 kinase, primary screen, biochemical, single concentration; 0.01% of 330,000 active; Cyclin-dependent kinase 5 (Homo sapiens) + Cyclin-dependent kinase 5 activator 1 (Homo …; inhibition, % at 10 µM; AID 488839, 2010; Recombinant CDK5/p35, ADP-Glo luminescence, 60 min;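 active = highest replicate inhibition of at least 50% and at least 75% of replicates reaching 50%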;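 also: plate controls were DMSO neutral control for no effect and GW8510 at 10 µM for full effect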
PvdQ inh = P. aeruginosa PvdQ acylase inhibitors, primary screen, biochemical, fluorescence, plate reader and imaging, single point. PvdQ acylase [Pseudomonas aeruginosa LESB58]. 0.063% of 340,000 active. inhibition, % at 10 µM. AID 488965, 2010. purified PvdQ acylase; in the data active = inhibition above about 30%, passing the limit was not always enough;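 also: 0% = vehicle neutral wells and 100% = reference inhibitor wells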
PglD inh = C. jejuni PglD acetyltransferase inhibitors, primary screen, biochemical, DTNB colorimetric, single point; UDP-N-acetylbacillosamine N-acetyltransferase PglD (Campylobacter jejuni); purified PglD enzyme, DTNB colorimetric CoA detection; inhibition, % at 12.5 µM; 0.098% of 360,000 active; in the data active = inhibition above about 16%, passing the limit was not always enough
SIRT5 block = SIRT5 desuccinylase inhibitors, primary screen, biochemical, fluorescence imaging, single point, set 5. NAD-dependent protein deacylase sirtuin-5, mitochondrial (Homo sapiens), Q9NXA8. Purified SirT5, succinyl-peptide AMC, trypsin-coupled fluorescence. inhibition, % at 15 µM. 1.1% of 330,000 active; in the data active = inhibition above about 15%
Target sequence (Q9NXA8 whole entry, looked up): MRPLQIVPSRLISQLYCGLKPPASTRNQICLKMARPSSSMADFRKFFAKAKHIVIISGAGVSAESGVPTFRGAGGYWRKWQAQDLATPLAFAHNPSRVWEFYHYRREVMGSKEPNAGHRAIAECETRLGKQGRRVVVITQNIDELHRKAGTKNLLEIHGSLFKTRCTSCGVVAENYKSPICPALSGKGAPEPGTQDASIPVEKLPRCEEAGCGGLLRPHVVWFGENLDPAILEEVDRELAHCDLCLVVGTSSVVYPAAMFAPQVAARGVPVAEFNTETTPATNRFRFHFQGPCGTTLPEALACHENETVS
dFosB act-2 = activators of mouse delta FosB DNA binding, confirmation, biochemical, fluorescence polarization, TAMRA-CDK5 oligo, cherry-picked samples; 2,400 tested, under 10 active; purified delta FosB; normalised: neutral wells 0, positive control 100; activation, % at 24.9 µM; shares compounds with dFosB act-1;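 active = highest replicate activation at or above 34% and every replicate reaching that threshold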;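 also: higher polarization means more probe DNA bound by delta FosB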
PglD confirm = PglD acetyltransferase inhibitors, confirmation, biochemical, DTNB absorbance, single point, cherry-picked samples; shares compounds with PglD inh; Purified C. jejuni PglD, DTNB absorbance 412 nm; inhibition, % at 20 µM; 320 tested, under 10 active; AID 743156, 2013;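 active = mean inhibition across replicates of at least 20% with every single replicate also at 20% or more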;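 also: initial rate of CoA release by acetyl transfer from AcCoA to the UDP-4-amino sugar; 0% = median of neutral control wells and 100% = median of positive control wells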
FGF22 binding-2 = binders of human FGF22 protein, dose response, FGF22 synaptogenesis inhibitor project, biophysical, thermal shift, cherry-pick retest; shares compounds with FGF22 binding-1; recombinant FGF22 thermal shift, SYPRO orange fluorescence; thermal shift activity, °C (ΔTm) at 38 µM; 2% of 1,000 active; AID 720646, 2013;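 active = fitted rise in melting shift crosses a set limit at or below the top valid dose tested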
SYPRO no-protein = compound-only thermal shift signal without protein, dose response, artefact control for FGF22 binder project, biochemical, cherry-picked samples, RT-PCR instrument; AC50, µM (doses to about 38 µM); 2% of 1,000 active; compound-only SYPRO orange thermal shift counter-screen, no protein; shares compounds with FGF22 binding-1;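 active = rising signal whose fitted curve reaches the 0.54 level within the top valid dose, showing a melting point, actives reach about 13 µM in these data; inactive = the rest, including activity in the opposite direction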; also: value is where the raw curve crosses a fixed level and not half-maximal
* hit, by the source's call; i = inactive; ? = inconclusive; nt = no result given. Sampled rows, rich in hits. Any-hit rate of the full collection: about 2.8%.

SMILES	dFosB act-1	FGF22 binding-1	CDK5 p35 inh	PvdQ inh	PglD inh	SIRT5 block	PglD confirm	others
O=c1oc2ccccc2cc1-c1ccccc1	-4.2	0.3	-1.4	7.6	23.6*	-2.3	-8.8
C[C@H]1CN([C@@H](C)CO)S(=O)(=O)c2ccc(C3=CCCCC3)cc2O[C@H]1CN(C)C(=O)Cc1ccncc1	nt	-0.3	nt	nt	0.0	2.3	nt
O=C(CSc1nc(C2CC2)nc2c1cnn2-c1ccccc1)Nc1c[nH]c(=O)[nH]c1=O	127.4*	0.0	2.9	16.1	1.8	-5.5	nt	dFosB act-2=2.7
COc1ccc(C2c3[nH]c4ccccc4c3C[C@H]3C(=O)N(C4CCN(Cc5ccccc5)CC4)CC(=O)N23)cc1OC (some centres not stated)	-11.8	-0.3	1.3	-9.0	2.5	-0.4	nt
Cc1ccc2cc(C3CC(c4ccco4)=NN3C(=O)CCCC(=O)O)c(Cl)nc2c1 (configuration not stated)	-3.6	0.0	-3.6	-4.0	34.2*	5.3	1.7
CCc1ccc(/C=C2\SC(=S)N(CCCC(=O)Nc3cc(C)on3)C2=O)cc1	nt	0.0	nt	nt	21.0*	nt	-2.3
CN1C(=O)c2cc(NC(=O)C3CC3)ccc2OC[C@H]2O[C@@H](CC(=O)NCC3CCCCC3)CC[C@H]21	nt	-0.1	nt	nt	-0.9	-1.7	nt
COC(=O)c1cc(C)ccc1OCc1ccc([N+](=O)[O-])cc1	4.5	-0.1	0.0	-6.1	22.8*	-4.6	-2.9
CCOc1ccc(NC(=O)CN(C)C(=O)c2cc([N+](=O)[O-])ccc2N2CCCCC2)cc1OCC	-8.7	-0.6	-1.0	4.4	-10.8	1.8	nt
Cc1noc(NC(=O)c2ccccc2Cl)c1C#N	2.4	nt	-0.6	12.4	7.8	nt	nt
O=C(O)C[C@H]1CC[C@@H](NC(=O)c2ccccc2F)[C@@H](CO)O1	nt	-0.7	nt	nt	0.4	3.7	nt
O=C(Nc1ccc(F)cc1)c1ccc(NC(=O)C2CCCO2)cc1 (configuration not stated)	-1.8	nt	-0.8	-8.8	-4.6	nt	nt
COc1cccc(S(=O)(=O)N[C@@H]2CC[C@@H](CC(=O)NCc3ccc(F)cc3)O[C@@H]2CO)c1	nt	-0.3	nt	nt	-0.9	4.4	nt
O=C([C@H]1[C@H](CO)[C@H]2Cn3c(ccc(-c4cccnc4)c3=O)[C@H]2N1CC1CC1)N1CCCCC1	nt	-0.1	nt	nt	12.2	1.8	nt
O=C(N/N=C/c1ccncc1)c1cccc(NC(=O)c2ccc(Cl)cc2)c1	41.1*	2.4*	0.9	-4.1	nt	1.6	nt	dFosB act-2=5.0;FGF22 binding-2=0.066;SYPRO no-protein=i
O=C(NCc1ccco1)Oc1ccccc1	-8.7	nt	1.2	-5.2	21.3*	nt	-6.2
CCOc1nc(-c2ccccc2)ccc1-c1noc(-c2cccs2)n1	1.2	nt	-6.1	-13.4	21.4*	nt	-8.7
CCOC(=O)c1[nH]c(C)c(C(=O)OCC(=O)N2CCCCC2C)c1C (configuration not stated)	-1.4	nt	-7.0	-2.3	23.2*	nt	-1.5
Cc1ccc(-c2csc(NC(=O)CN3C(=O)CCC3=O)n2)cc1	-3.8	0.4	-0.2	-7.6	nt	0.7	nt
CC(=O)Nc1ccc2nc(NC(=O)COc3ccc(C)cc3)sc2c1	19.3*	1.5*	-0.2	2.5	nt	-3.2	nt	dFosB act-2=-6.3;FGF22 binding-2=-0.001;SYPRO no-protein=11.5µM*
CCN=c1scc(C)n1/N=C/c1ccc(O)c(O)c1O	-11.3	nt	3.6	15.2	1.6	nt	nt
O=C(NCCS(=O)(=O)NC1CCCCC1)c1ccccc1	-1.0	nt	-1.4	-5.4	-1.6	-3.6	nt
CC(C)NC(=O)N[C@@H]1C=C[C@H](CC(=O)N2CCCCC2)O[C@@H]1CO	nt	-0.4	nt	nt	0.9	-0.2	nt
O=C(N/N=C\c1cccnc1)c1cc(-c2ccc(Cl)s2)[nH]n1	32.9*	1.3*	-1.4	4.0	nt	-0.9	nt	dFosB act-2=3.2;FGF22 binding-2=-0.186;SYPRO no-protein=i
CC(C)Cc1nc(N2CCN(C(=O)c3ccco3)CC2)c(C#N)c2c1CCC2	-4.4	nt	2.3	0.3	21.0*	nt	?
SMILES	dFosB act-1	FGF22 binding-1	CDK5 p35 inh	PvdQ inh	PglD inh	SIRT5 block	PglD confirm	others
CC1(c2cccc(Br)c2)NC(=O)NC1=O (configuration not stated)	1.4	0.1	-6.3	-13.7	7.0	-3.6	nt
O=C(OCC(=O)N1CCC(Cc2ccccc2)CC1)c1ccc(O)cc1	nt	0.4	nt	nt	23.6*	2.6	-2.4
O=C(N[C@H]1CC[C@@H](CCn2cc(-c3ccccn3)nn2)O[C@@H]1CO)c1ccc(F)cc1	nt	-0.7	nt	nt	-0.5	8.6	nt
CS(=O)(=O)c1ccc2nc(NC(=O)CCNC(=O)c3ccccc3Cl)sc2c1	-14.1	0.3	-2.4	-5.2	0.1	-5.0	nt
Cn1c(CC(=O)Nc2ccccc2Cl)nnc1SCC(=O)Nc1nncs1	6.7	-0.1	0.2	3.4	25.7*	0.6	12.6
CC(C)n1nc(Cc2cccc3ccccc23)c(C#N)c1N	2.2	0.1	-0.3	-5.0	88.7*	nt	-5.0

Source: PubChem BioAssay (Broad Institute)
